Measurements reported in PubChem BioAssay (NCATS).
Results filed as inconclusive are left out. Activity calls are given as the source filed them. Unless noted, calls come from the whole dose curve; as a rule, active = well fitted curve in the direction sought with a large enough effect; inconclusive = small, poorly fitted or top-dose-only effect, or another doubt; inactive = no such curve, though single readings can be large; an effect the other way counts as inactive or inconclusive.

Tests used:
[1] = target: Lysosomal acid glucosylceramidase (Homo sapiens) (UniProt P04062); assay: Glucocerebrosidase-p2 (AID 348; in the data active = potency below about 10 µM; note: potency is the fitted concentration of half-maximal effect); conditions: purified GBA, blue fluorogenic substrate, 40 min
How it was run: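 Compounds titrated from 0.6 nM upwards against 0.2 nM enzyme in pH 5.9 citric acid/KH2PO4, taurocholate, tween-20; blue fluorogenic substrate 80 uM, 40 min room temperature, stopped and read Ex 365/Em 440 for AC50.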

[2] = NFAT Signaling Pathway (AID 444; active = well fitted curve in either direction with a large enough effect, not every such curve was filed as active;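 note: carbachol stimulus at about its EC50 of 1 µM final; % is set by controls: 0 for no effect and ±100 for the full control effect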); conditions: Jurkat NFAT-bla M1, carbachol, beta-lactamase ratio, 5 h; at 7.69 µM (top of the series) unless noted
How it was run: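 Jurkat cells carrying an NFAT-driven β-lactamase reporter and co-transfected muscarinic M1 receptor were treated with compound plus carbachol (1 uM final, an EC50 level) for 5 h at 37 °C. CCF4 loading followed for 1 h at RT; 460/530 nm ratio gave %activity.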

[3] = Stat Signaling Pathway (AID 446; active = well fitted curve in either direction with a large enough effect, not every such curve was filed as active;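 note: ME-180 cervical cancer cells given 40 pM IL-6 alongside compound; SIE-controlled beta-lactamase reporter measured as 460/530 nm FRET emission ratio; % is set by controls: 0 for no effect and ±100 for the full control effect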); conditions: ME-180 SIE beta-lactamase reporter, IL-6 stimulated, 5 h; at 7.69 µM (top of the series) unless noted
How it was run: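 ME-180 SIE-bla cells; overnight plating; cpd + IL-6 40 pM, 5 h, 37 C; LiveBLAzer 2.5 h RT; 460/530 nm emission ratio. Normalized to 300 pM IL-6 and 125 nM JAK inhibitor controls.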

[4] = target: Glucocorticoid receptor (Homo sapiens) (UniProt P04150); assay: GR-GFP Redistribution (AID 450;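 active = compounds whose dose series gives a full or clear partial fitted curve of increased nuclear translocation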; note: potency is the fitted concentration of half-maximal effect); conditions: U2OS GR-GFP nuclear translocation, laser cytometry, 2 h
[5] = target: Glucocorticoid receptor (Homo sapiens) (UniProt P04150); assay: GR-EFC Redistribution (AID 451; calls by dose curve; note: potency is the fitted concentration of half-maximal effect); conditions: CHO-K1 GR-EFC translocation, beta-gal luminescence, 2 h
How it was run: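 CHO-K1 cells stably expressing nuclear-localized β-gal enzyme acceptor and GR fused C-terminally to the enzyme donor fragment; ligand-driven nuclear translocation restores β-gal by complementation. Compounds titrated up to 46 uM final, 2 h at 37 °C; luminescence read.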

[6] = target: Mitogen-activated protein kinase 10 (Mus musculus) (UniProt Q61831); assay: JNK3 AlphaScreen Assay (AID 530; active = well fitted curve in either direction with a large enough effect, not every such curve was filed as active;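 note: kinase came from lysate of stimulated human HepG2 cells; signal reports phosphorylation of biotinylated GST-cJun 1-79 at Ser73 with 10 µM ATP; % is set by controls: 0 for no effect and ±100 for the full control effect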); conditions: JNK3 lysate, c-Jun phosphorylation; series mostly up to 57.1 µM
How it was run: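 Inhibitors reduce antibody binding to phosphorylated biotin-cJun, lowering AlphaScreen luminescence. Lysates from HepG2 cells pre-activated by IL-1beta plus TNF-alpha supplied JNK3; compounds were titrated.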

[7] = target: Dual specificity protein kinase CLK4 (Homo sapiens) (UniProt Q9HAZ1); assay: qHTS Assay for Inhibitors of CDC-like Kinase 4 (Kinase-Glo Assay) (AID 1770); conditions: recombinant Clk4, Kinase-Glo ATP depletion luminescence; series mostly up to 66.7 µM; note: nearly all actives have a fitted effect of over 65% in size; note: potency is the fitted concentration of half-maximal effect
How it was run: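 Luminescent ATP-depletion read-out (Kinase-Glo) after 4.5 h room-temperature reaction of Clk4 (25 nM final) with RS peptide (100 uM) and ATP (1 uM), pH 7.5 Tris buffer with MgCl2 and DTT.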

[8] = target: Dual specificity protein kinase CLK4 (Homo sapiens) (UniProt Q9HAZ1); assay: qHTS Assay for Inhibitors of CDC-like Kinase 4 (ADP-FP Assay) (AID 1795); conditions: Transcreener ADP fluorescence polarization; series mostly up to 50 µM;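 note: recombinant human CLK4 phosphorylating RS repeat peptide at 1 µM ATP; % is set by controls: 0 for no effect and ±100 for the full control effect; nearly all actives have a fitted effect of over 60% in size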
How it was run: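 Kinase activity was measured as ADP production using Transcreener orange tracer (4 nM) and ADP antibody (1 ug/mL) fluorescence polarization, with ADP calculated from a calibration curve. The 1 h reaction contained 6.25 nM Clk4, 1 uM ATP and 100 uM RS peptide at pH 7.5 with Mg2+.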

[9] = Counterscreen qHTS for small molecule stabilizers of the endoplasmic reticulum resident proteome: GLuc-NoTag assay (AID 1508627); conditions: Gaussia luciferase NoTag secretion counterscreen, luminescence, thapsigargin 100 nM for final 4 h; series mostly up to 76.4 µM;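 note: SH-SY5Y cells given compound then 100 nM thapsigargin to empty ER calcium; 0% = thapsigargin alone and -100% = DMSO vehicle control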
How it was run: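 SH-SY5Y cells stably expressing constitutively secreted GLuc (no SERCaMP tag) were pre-incubated 5 h, treated with compound for 19 h, then 100 nM thapsigargin for 4 h at 37C; medium GLuc read by coelenterazine luminescence.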

[10] = Confirmatory qHTS for small molecule stabilizers of the endoplasmic reticulum resident proteome: Secreted ER Calcium Modulated Protein (SERCaMP) assay (AID 1508628); conditions: SERCaMP secreted luciferase ER calcium/proteostasis reporter; series mostly up to 76.3 µM; note: potency is the fitted concentration of half-maximal effect; nearly all actives have a fitted effect of over 40% in size
How it was run: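 SH-SY5Y cells stably expressing GLuc-SERCaMP, treated 16 h with compound (primary 1.53, 7.67, 38.3 uM; confirmation 11 concentrations, up to 76.6 uM), then 100 nM thapsigargin for 4 h. Secreted Gaussia luciferase in medium read by coelenterazine luminescence.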

[11] = AP1 Signaling Pathway (AID 357; active = well fitted curve in either direction with a large enough effect, not every such curve was filed as active; note: % is set by controls: 0 for no effect and ±100 for the full control effect); conditions: ME-180 (cervical carcinoma) AP-1-bla reporter, EGF-induced, beta-lactamase ratio, 5 h; at 7.69 µM (top of the series) unless noted
How it was run: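 Titration-series screen for positive or negative modulators of EC50 EGF-induced signaling in ME-180 cells carrying an AP-1-driven beta-lactamase reporter. After 5 hours at 37 degrees Celsius, CCF4 460nm/530nm emission ratio gave %Activity; AC50 values derived.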

[12] = target: 3',5'-cyclic-AMP phosphodiesterase 4B (Homo sapiens) (UniProt Q07343); assay: qHTS Assay for Inhibitors of PDE-IV (AID 607; active = well fitted activation curve with a large enough effect in the main read-out, with a control signal flat, not every such curve was filed as active; note: % of control where 0% means no effect); conditions: HEK293 ACTOne CNG channel cells, membrane potential fluorescence; series mostly up to 22.9 µM
How it was run: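 ACTOne HEK293 cells carry a modified cAMP-gated CNG channel and express endogenous PDE4; plated 1000 cells/well, compounds up to 22.9 uM final. Membrane-potential dye fluorescence (ex 535/em 590) was read; parental cells received 10 uM forskolin + 100 uM RO 20-1724.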

[13] = Cell Viability qHTS for small molecule stabilizers of the endoplasmic reticulum resident proteome (AID 1508629); conditions: cell viability counter-screen, 100 nM thapsigargin for final 4 h
[14] = qHTS Assay for Lipid Storage Modulators (AID 1519; calls by dose curve); conditions: Drosophila S3 cells, BODIPY lipid droplet/cell ratio, laser cytometry, cells loaded with oleic acid
How it was run: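 Cells seeded at 5,000 per well were treated with compounds over a concentration series and loaded with oleic acid (400 uM, as added). Lipid droplet fluorescence (488 nm excitation, 500-530 nm channel) was read by laser-scanning cytometry and normalized to 20 uM Triacsin C.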

[15] = target: Dual specificity protein kinase CLK4 (Homo sapiens) (UniProt Q9HAZ1); assay: qHTS Assay for Inhibitors of CDC-like Kinase 4 (ADP-Glo Assay) (AID 1771); conditions: recombinant CLK4, ADP-Glo luminescence; series mostly up to 80 µM; note: % is set by controls: 0 for no effect and ±100 for the full control effect; nearly all actives have a fitted effect of over 70% in size
How it was run: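 Luminescence from ADP-Glo reports ADP produced by 25 nM Clk4 acting on 100 uM RS repeat peptide with 1 uM ATP over 1 hr at room temperature; residual ATP is depleted before ADP is converted to ATP for detection.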

[16] = target: Ubiquitin carboxyl-terminal hydrolase 1 (Homo sapiens) (UniProt O94782); assay: Inhibitors of USP1/UAF1: Pilot qHTS (AID 504865); conditions: purified USP1/UAF1, Ub-rhodamine cleavage fluorescence; series mostly up to 54.9 µM;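 note: rhodamine fluorescence freed from ubiquitin-rhodamine substrate followed over time; top concentration of the series differs between compounds; % is set by controls: 0 for no effect and ±100 for the full control effect; nearly all actives have a fitted effect of over 35% in size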
How it was run: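 Deubiquitinase activity followed as kinetic rhodamine fluorescence release from 150 nM Ub-Rho. 1 nM USP1/UAF1 with compound, after 15 min room-temperature preincubation, in HEPES pH 7.8 buffer containing TCEP, EDTA, BSA and Tween-20.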

[17] = target: Cytochrome P450 1A2 (Homo sapiens) (UniProt P05177); assay: p450-cyp1a2 (AID 410; calls by dose curve; note: potency is the fitted concentration of half-maximal effect); conditions: recombinant CYP1A2, luciferin-ME demethylation, luminescence; series mostly up to 57 µM
How it was run: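 Luminescent readout of luciferin formed from Luciferin-ME by human CYP1A2; data normalized against complete inhibition by 57 uM furafylline. Enzyme 20nM, substrate 100uM at Km, 100mM KPO4 buffer, 60 min reaction at room temperature.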

[18] = target: Cytochrome P450 3A4 (Homo sapiens) (UniProt P08684); assay: qHTS Assay for Inhibitors and Substrates of Cytochrome P450 3A4 (AID 884); conditions: recombinant CYP3A4, Luciferin-PPXE luminescence; series mostly up to 57.1 µM; note: potency is the fitted concentration of half-maximal effect; nearly all actives have a fitted effect of over 50% in size
How it was run: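 20 nM human CYP3A4 with 25 uM Luciferin-PPXE (at KM) in 200 mM KPO4, preincubated 10 min with compound; NADPH regeneration started a 60 min RT reaction. Luciferin detected by luminescence, normalized to 57 uM ketoconazole as full inhibition.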

[19] = target: Cytochrome P450 3A4 (Homo sapiens) (UniProt P08684); assay: qHTS Assay for Activators of Cytochrome P450 3A4 (AID 885); conditions: recombinant CYP3A4, Luciferin-PPXE luminescence, 60 min; series mostly up to 57.1 µM; note: nearly all actives have a fitted effect of over 65% in size
How it was run: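 20nM CYP3A4 + 25uM Luciferin-PPXE (=KM), 200mM KPO4; cpd 10 min RT; NADPH regen, 60 min RT; stop w/ detection buffer, 20 min; luminescence. Normalized to 57 uM ketoconazole.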

Lysosomal acid glucosylceramidase (Homo sapiens), sequence (P04062 whole entry, looked up): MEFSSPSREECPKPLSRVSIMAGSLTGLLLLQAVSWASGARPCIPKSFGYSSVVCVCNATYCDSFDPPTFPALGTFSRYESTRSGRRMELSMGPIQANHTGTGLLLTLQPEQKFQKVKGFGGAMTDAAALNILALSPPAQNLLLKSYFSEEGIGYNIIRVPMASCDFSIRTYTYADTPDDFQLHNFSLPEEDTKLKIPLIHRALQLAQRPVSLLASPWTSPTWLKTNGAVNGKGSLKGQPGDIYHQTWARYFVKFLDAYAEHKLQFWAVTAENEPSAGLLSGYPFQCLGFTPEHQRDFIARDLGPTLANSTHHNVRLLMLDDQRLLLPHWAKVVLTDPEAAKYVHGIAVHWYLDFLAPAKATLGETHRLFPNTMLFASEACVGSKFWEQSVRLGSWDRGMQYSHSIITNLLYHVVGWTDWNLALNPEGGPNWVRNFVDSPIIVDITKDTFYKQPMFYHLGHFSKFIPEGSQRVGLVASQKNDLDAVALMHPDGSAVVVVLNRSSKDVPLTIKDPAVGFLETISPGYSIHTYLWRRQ
Dual specificity protein kinase CLK4 (Homo sapiens), sequence (Q9HAZ1 whole entry, looked up): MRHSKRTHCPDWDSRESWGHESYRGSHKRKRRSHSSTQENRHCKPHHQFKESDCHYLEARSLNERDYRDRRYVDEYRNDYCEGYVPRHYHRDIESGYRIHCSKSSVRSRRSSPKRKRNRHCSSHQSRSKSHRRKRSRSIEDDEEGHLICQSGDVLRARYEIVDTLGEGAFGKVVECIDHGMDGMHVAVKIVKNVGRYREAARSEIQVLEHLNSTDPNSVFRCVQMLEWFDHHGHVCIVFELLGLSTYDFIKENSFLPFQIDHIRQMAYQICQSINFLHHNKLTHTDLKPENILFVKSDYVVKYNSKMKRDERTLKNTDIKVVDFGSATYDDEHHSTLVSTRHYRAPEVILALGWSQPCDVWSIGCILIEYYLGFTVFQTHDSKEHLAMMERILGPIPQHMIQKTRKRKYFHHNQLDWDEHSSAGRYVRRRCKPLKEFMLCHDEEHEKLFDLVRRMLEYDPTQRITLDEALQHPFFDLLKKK
Glucocorticoid receptor (Homo sapiens), sequence (P04150 whole entry, looked up, the tested form may be a part): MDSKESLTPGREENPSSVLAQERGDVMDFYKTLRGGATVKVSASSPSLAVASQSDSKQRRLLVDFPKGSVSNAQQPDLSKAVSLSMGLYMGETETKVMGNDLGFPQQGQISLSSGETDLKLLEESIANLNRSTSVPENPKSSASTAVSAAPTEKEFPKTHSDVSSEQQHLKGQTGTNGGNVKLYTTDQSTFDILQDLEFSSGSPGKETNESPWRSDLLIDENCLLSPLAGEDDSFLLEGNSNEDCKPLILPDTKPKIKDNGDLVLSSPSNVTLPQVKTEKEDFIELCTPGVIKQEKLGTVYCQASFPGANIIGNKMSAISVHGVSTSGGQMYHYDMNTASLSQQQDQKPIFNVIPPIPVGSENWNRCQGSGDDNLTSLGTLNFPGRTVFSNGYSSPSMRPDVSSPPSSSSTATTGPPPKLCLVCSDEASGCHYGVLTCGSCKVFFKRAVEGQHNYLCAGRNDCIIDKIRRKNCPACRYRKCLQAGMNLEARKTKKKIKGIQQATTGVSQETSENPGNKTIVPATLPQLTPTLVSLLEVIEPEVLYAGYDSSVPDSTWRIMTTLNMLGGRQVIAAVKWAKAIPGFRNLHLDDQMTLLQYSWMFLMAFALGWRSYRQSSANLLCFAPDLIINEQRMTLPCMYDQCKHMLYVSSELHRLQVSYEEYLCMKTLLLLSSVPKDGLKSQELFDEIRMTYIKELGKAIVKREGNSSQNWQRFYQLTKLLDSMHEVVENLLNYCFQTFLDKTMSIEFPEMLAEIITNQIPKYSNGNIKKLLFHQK
Cytochrome P450 3A4 (Homo sapiens), sequence (P08684 whole entry, looked up): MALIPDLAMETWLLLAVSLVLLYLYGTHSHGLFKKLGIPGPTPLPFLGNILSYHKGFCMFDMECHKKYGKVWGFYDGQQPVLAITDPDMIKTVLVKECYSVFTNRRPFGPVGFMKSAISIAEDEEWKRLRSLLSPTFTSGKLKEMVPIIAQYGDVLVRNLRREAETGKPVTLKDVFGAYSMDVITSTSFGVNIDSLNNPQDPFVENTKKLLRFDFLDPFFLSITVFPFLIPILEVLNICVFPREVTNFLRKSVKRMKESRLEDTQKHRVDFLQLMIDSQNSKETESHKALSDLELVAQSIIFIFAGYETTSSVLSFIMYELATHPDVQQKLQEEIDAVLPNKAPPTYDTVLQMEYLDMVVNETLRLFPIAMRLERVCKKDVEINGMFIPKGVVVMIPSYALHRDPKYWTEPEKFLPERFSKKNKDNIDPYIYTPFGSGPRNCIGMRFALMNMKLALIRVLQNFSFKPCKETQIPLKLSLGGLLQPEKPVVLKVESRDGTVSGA
3',5'-cyclic-AMP phosphodiesterase 4B (Homo sapiens), sequence (Q07343 whole entry, looked up): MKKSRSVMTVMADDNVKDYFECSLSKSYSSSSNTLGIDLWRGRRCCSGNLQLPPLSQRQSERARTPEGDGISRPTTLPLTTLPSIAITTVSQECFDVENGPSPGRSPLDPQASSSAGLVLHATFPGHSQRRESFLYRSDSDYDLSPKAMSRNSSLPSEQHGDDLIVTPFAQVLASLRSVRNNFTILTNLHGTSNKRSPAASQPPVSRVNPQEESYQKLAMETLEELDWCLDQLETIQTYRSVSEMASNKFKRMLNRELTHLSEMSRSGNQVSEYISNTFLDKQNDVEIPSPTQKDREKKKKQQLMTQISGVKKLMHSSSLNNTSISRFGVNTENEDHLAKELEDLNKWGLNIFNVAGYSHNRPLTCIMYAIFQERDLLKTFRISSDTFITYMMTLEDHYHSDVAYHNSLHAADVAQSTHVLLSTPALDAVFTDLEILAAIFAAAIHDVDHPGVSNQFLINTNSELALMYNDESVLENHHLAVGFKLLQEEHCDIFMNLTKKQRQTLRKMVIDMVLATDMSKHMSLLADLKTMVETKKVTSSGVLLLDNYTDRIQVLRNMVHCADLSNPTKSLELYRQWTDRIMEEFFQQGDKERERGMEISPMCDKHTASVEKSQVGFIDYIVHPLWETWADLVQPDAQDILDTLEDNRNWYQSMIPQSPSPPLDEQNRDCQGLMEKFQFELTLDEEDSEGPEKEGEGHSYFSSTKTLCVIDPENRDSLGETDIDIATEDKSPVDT
Ubiquitin carboxyl-terminal hydrolase 1 (Homo sapiens), sequence (O94782 whole entry, looked up): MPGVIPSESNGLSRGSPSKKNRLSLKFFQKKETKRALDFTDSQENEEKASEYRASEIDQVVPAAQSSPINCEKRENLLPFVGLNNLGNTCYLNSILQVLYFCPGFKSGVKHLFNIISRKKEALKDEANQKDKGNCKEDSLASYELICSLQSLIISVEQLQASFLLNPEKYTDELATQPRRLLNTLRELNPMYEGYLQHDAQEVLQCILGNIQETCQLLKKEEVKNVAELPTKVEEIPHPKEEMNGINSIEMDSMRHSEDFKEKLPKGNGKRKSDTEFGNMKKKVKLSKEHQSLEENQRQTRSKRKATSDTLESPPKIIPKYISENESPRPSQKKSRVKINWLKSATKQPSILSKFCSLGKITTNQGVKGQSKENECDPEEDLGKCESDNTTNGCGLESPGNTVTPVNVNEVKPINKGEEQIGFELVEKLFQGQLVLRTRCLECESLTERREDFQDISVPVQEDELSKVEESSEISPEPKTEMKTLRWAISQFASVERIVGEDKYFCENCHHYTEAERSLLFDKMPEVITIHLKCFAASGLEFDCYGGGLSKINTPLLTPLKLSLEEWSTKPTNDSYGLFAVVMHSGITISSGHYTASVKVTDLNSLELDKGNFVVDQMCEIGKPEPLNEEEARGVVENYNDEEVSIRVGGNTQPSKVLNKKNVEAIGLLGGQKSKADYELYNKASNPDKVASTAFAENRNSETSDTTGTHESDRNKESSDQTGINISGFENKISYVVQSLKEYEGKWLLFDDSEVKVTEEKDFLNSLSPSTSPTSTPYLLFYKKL
Cytochrome P450 1A2 (Homo sapiens), sequence (P05177 whole entry, looked up): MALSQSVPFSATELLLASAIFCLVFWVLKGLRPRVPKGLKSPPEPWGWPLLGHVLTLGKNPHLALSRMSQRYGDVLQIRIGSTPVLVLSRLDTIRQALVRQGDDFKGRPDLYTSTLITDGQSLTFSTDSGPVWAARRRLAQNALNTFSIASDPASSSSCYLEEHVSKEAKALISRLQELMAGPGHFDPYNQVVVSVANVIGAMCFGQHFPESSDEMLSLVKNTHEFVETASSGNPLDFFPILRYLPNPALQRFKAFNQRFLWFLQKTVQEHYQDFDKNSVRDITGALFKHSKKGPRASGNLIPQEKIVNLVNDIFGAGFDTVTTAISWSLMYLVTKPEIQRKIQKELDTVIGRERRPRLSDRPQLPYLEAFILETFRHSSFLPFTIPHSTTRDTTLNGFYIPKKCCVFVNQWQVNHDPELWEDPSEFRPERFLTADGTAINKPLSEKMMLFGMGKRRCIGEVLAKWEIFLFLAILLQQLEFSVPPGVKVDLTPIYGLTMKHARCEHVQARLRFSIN

COc1cccc(-c2nc(N3CCN(C)CC3)c3ccccc3n2)c1
inactive: Potency [1] > 11.4 µM | activity change, negative = inhibition [2] 12.1% | activity, negative = inhibition [3] -2.04% | Potency [4] > 46 µM | Potency [5] > 46 µM | outcome [6] | Potency [8] | Potency [9]
active: Potency [7] 28.2 µM | Potency [10] 20 µM

COc1ccc(Oc2ncc3nc(-c4ccccc4)c(=O)n(C4CC4)c3n2)cc1
inactive: Potency [1] > 11.4 µM | activity change, negative = inhibition [11] -15.8% | activity change, negative = inhibition [2] 5.68% | activity, negative = inhibition [3] -1.16% | Potency [4] > 9.22 µM | Potency [5] > 46 µM | outcome [6] | Potency [12] | Potency [9] | max response [13] 12.6%

CCCCCCCCCCCCc1ccccc1O
inactive: Potency [9] | max response [13] 11.8%

COCCn1c(=O)c(-c2ccc(Cl)cc2)nc2cnc(OCc3ccccc3)nc21
-2.09%: max response ([14]; measured here: cell count channel max response)
-15.5%: max response ([14]; measured here: lipid channel max response)
inactive: Potency [1] > 11.4 µM | activity change, negative = inhibition [11] -14.1% | activity change, negative = inhibition [2] 1.06% | activity, negative = inhibition [3] -2.08% | Potency [4] > 9.22 µM | Potency [5] > 46 µM | outcome [6] | activity change, negative = inhibition ([14]; at 57.5 µM (top of the series)) -8.74% | Potency [7] | Potency [15] | Potency [8] | Potency [16] | Potency [9]

O=C(c1ccco1)N1CCC[C@@]2(CCN(c3ccncc3)C2)C1
inactive: Potency [1] > 11.4 µM | activity change, negative = inhibition [11] 0.424% | activity, negative = inhibition [3] 1.83% | Potency [5] > 46 µM | outcome [6] | Potency [12] | Potency [19] | Potency [9]
active: Potency [17] 12.6 µM | Potency [18] 1.26 µM | Potency [10] 28.2 µM
